Tg IFNy HTS = inhibitors of Toxoplasma gondii growth with IFN-gamma; AID 1259416; activity change, negative = inhibition, % (concentration not given with the values); Toxoplasma gondii growth in IFN-gamma-treated host cells; hits give low values; 69,000 tested, 3.8% active; in the data active = activity change below about -70%, passing the limit was not always enough;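 note: host cells are HeLa cells infected with Toxoplasma gondii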
Each line names hits and unclear results; the compound was inactive in the other large screens; ! = not active in a repeat. Shown is part of a subset that was picked to be rich in hits.

CCOc1ccc(-c2noc(-c3c(O)c4ccc(F)cc4[nH]c3=O)n2)cc1	none
Cc1cc(NC(=O)c2nc(Nc3ccccc3)c3ccccc3n2)ccc1Br	none
CN(Cc1cnc2c(-c3ccccc3)cnn2c1)Cc1noc2c1CCCC2	none
CCCCC(=O)Nc1cc2nc(CCCC)n(Cc3ccccc3Cl)c2nc1C	none
CCN1CCC2(CN(c3ncccn3)CC23CCN(Cc2ccccn2)CC3)C1=O (stereo unspecified)	none
Cc1nc(C(C)N(C)Cc2cccc(CN3CCOCC3)c2)c(C)s1 (stereo unspecified)	none
CC(NC(=O)c1ccccc1Cn1cccn1)c1ccccn1 (stereo unspecified)	none
OC1(C(F)(F)F)CC(c2cc3ccccc3o2)=NN1 (stereo unspecified)	none
COc1ccc(-c2nnc3sc(C4COc5ccccc5O4)nn23)cc1OC (stereo unspecified)	none
Cc1c2oc3c(C)ccc(C(=O)N[C@@H]4C(=O)N[C@H](C(C)C)C(=O)N5CCC[C@H]5C(=O)N(C)CC(=O)N(C)[C@@H](C(C)C)C(=O)O[C@@H]4C)c3nc-2c(C(=O)N[C@@H]2C(=O)N[C@H](C(C)C)C(=O)N3CCC[C@H]3C(=O)N(C)CC(=O)N(C)[C@@H](C(C)C)C(=O)O[C@@H]2C)c(N)c1=O	Tg IFNy HTS -82
CCC(=O)N1[C@H](CO)[C@H](c2ccc(-c3cncnc3)cc2)[C@@H]1CN(C)C(C)=O	none
O=C(c1ccccc1)c1ccc(O)c(C(c2ccccc2Cl)N2CCCCC2)c1O (stereo unspecified)	Tg IFNy HTS -97
Cc1cnc2c(C(=O)Nc3ccc(CN4C(=O)NC(C)(C)C4=O)cc3)cnn2c1	none
Clc1ccc(SCc2csc(-c3ccno3)n2)cc1	none
CC(=O)N1C[C@@H]2C(=O)N(C)C3(CCN(S(=O)(=O)CC(C)C)CC3)[C@H]2C1	none
O=C1C(=O)N(CN2CCN(c3ccccc3Cl)CC2)c2ccccc21	none
COc1cc(C(=O)N2CCC(C)(C(=O)NCc3ccc(F)cc3F)CC2)cc(OC)c1OC	none
COc1ccc2nc(C)cc(SCC(=O)c3ccc(Cl)cc3)c2c1	none
Clc1cccc(CN2CCN(Cc3ccc4nonc4c3)CC2)c1	none
CCC(C)C1N=C2c3ccccc3N=C(SCc3ccc(C(C)(C)C)cc3)N2C1=O (stereo unspecified)	none
CCCN1C(=O)CCc2cc(NC(=O)c3cc(Cl)ccc3OC)ccc21	Tg IFNy HTS -93
CCc1nc(N)c(C#N)c(-c2ccccc2)c1C	none
O=S(=O)(C1CC1)N1CC[C@@H]2[C@H]1CCN2Cc1ccc(F)cc1	none
COc1ccc(N)c(Sc2ccc(Cl)cc2)n1	none
Clc1ccc(Cc2nc(-c3ccc(-n4cccc4)cc3)no2)cc1	none
CCOc1ccccc1NC(=O)c1nnn(Cc2nc(-c3ccc(OC(C)C)cc3)oc2C)c1C	none
CCOc1ccc2nc(SCC(=O)c3ccc4c(c3)OCCO4)c(C#N)cc2c1	none
CCN(CC)c1nc2nonc2nc1Nc1cccc(Br)c1	Tg IFNy HTS -112
COc1ccccc1-c1nc(Cc2noc(-c3ccccc3F)n2)c(C)o1	Tg IFNy HTS -78.8
CS(=O)(=O)c1ccc(C(=O)Nc2ccccc2Cl)cc1	none
CCOC(=O)c1oc2ccccc2c1NC(C)=O	none
CCc1ccccc1NC(=O)N1CCC2(CC1)NC(=O)c1ccccc1N2C	none
COc1ccc2nc(Cl)c(CNCc3ccccc3F)c(N3CCOCC3)c2c1	Tg IFNy HTS -99
CC(C)CNC(=O)[C@@H]1CCS(=O)(=O)[C@H]2CN(C(=O)NCc3ccccc3)C[C@@H]12	none
Cc1nc(-c2ccccc2)sc1CCNC(=O)c1ccc(Cl)cc1	none
CC1(C)NC(=O)N(CN(CN2C(=O)NC(C)(C)C2=O)c2ccccc2)C1=O	none
CCc1ncc(-c2c(-c3ccccc3)ncn2Cc2ccccc2F)cn1	none
O=c1c2c3c(sc2ncn1CCc1cnn(-c2ccccc2)c1)CNCC3	none
CCN(CC)C(=O)CC1CC2(CCN(S(=O)(=O)c3cccs3)CC2)c2ccccc21 (stereo unspecified)	none
CCc1ccc(Nc2nc(C(=O)NCc3ccc(C)cc3)nc3ccccc23)cc1	none
CCc1c(C)cc(C(=O)N2CCC3(CN(C)C(=O)O3)C2)c(=O)n1C (stereo unspecified)	none
COc1ccc(-c2ccc(C(=O)N3CCCC(c4ccccc4)CC3)cn2)cc1 (stereo unspecified)	none
Cc1ccc(NC(=O)c2ccc3c(c2)c(C)cn3C)c(-c2cc(C)[nH]n2)c1	none
CC(C)Cc1cn(C2CCN(c3cncc(C(=O)N4CCCC4)n3)CC2)nn1	none
Cc1oc(-c2ccc(C(=O)NCc3ccccc3Cl)cc2)nc1CN1CCc2ccccc21	none
C[C@@H]1CC[C@]2(C(=O)O)CC[C@]3(C)C(=CCC4[C@@]5(C)CC[C@H](O)C(C)(C)C5CC[C@]43C)C2[C@H]1C (stereo partly specified)	none
COc1ccc(C)cc1-c1ccc(C(N)=O)cn1	none
CO[C@@H]1CC[C@H]2CCN(C)C(=O)[C@@H](C)N(C)C(=O)c3cccc(C#N)c3OC[C@@H]1O2	none
COc1ccc(N(Cc2nc(-c3ccc(C)cc3)oc2C)S(=O)(=O)c2cccs2)cc1	none
COc1ccc(NC(=O)c2nnn(Cc3nc(-c4ccc(C)cc4)oc3C)c2C)cc1	Tg IFNy HTS -95
CC(=O)NCCc1csc(C2CCCN(C(=O)/C=C/c3ccccc3Cl)C2)n1 (stereo unspecified)	none
Fc1ccc(-c2nnc(-c3nc(NC4CCCCC4)c4ccccc4n3)o2)cc1	Tg IFNy HTS -103.8
COc1cc(C(=O)Oc2cc(C)cc(C)c2)cc(OC)c1OC	none
COC1COC2(CCN(C(=O)Cc3ccccn3)CC2)C1 (stereo unspecified)	Tg IFNy HTS -98.1
Nc1ncnc2nc[nH]c12	none
COc1ccc(S(=O)(=O)Nc2ccc3c(c2)C(=O)N([C@H](C)CO)C[C@H](C)[C@H](CN(C)S(=O)(=O)c2ccc(Cl)cc2)OCCCC[C@H](C)O3)cc1	Tg IFNy HTS -82.0
O=C(c1cc(C2CC2)[nH]n1)N1C[C@@H]2[C@H](C1)[C@H]1CC[C@@H]2O1	none
CCN1c2cc(C)ccc2-n2cccc2C12CCN(S(=O)(=O)c1ccccc1)CC2	Tg IFNy HTS -79
CCc1nccc(-c2nccn2-c2ccc(-c3ccn[nH]3)cc2)n1	none
COc1cccc(-c2cccc(CN3CCC(C(N)=O)(N4CCOCC4)CC3)c2)c1	none
CCOc1ccc(Nc2nc3ccccc3c(=O)s2)cc1	none
CCOc1ccc(S(=O)(=O)N2CCN(Cc3nc(-c4ccc(C(=O)NC)cc4)oc3C)CC2)cc1	none
O=C(Nc1cnn(-c2ncncc2N2CCSCC2)c1)NC1CCCC1	none
CC(C)OC(=O)CSc1nnc(-c2ccc(O)cc2)n1C	none
CN(C)CC1(O)CCN(C(=O)c2ccc(CO)o2)C1 (stereo unspecified)	none
CCOC(=O)c1[nH]c(C)c(S(=O)(=O)NC2CCCCNC2=O)c1C (stereo unspecified)	Tg IFNy HTS -95.1
COC(=O)C(Cc1csc2ccc(Cl)cc12)NC(=O)c1ccc(C(F)(F)F)cc1 (stereo unspecified)	none
COc1ccccc1OCC(=O)N1CCC[C@]2(C[C@@H](OC)CO2)C1	none
COc1ccc(-c2ccccc2C(N)=O)cc1Cl	none
CCOC(=O)c1nc(NCc2ccc3c(c2)OCO3)c2ccccc2n1	none
CCN(CC)CCCC(C)Nc1c2ccc(Cl)cc2nc2ccc(OC)cc12 (stereo unspecified)	Tg IFNy HTS -72!
Cn1ccnc1CN1C[C@H]2CN(Cc3cccc(F)c3)C(=O)[C@@H]2C1	none
COc1cc(-c2n[nH]c(=S)n2C2CCCCC2)cc(OC)c1OC	none
Cc1nnnn1Cc1ccc(C(=O)N2CCCC(N)CC2)cc1 (stereo unspecified)	none
Cn1cc(-c2cnc(-c3cccnc3)nc2)cc1C(=O)NC(C)(C)C	none
COc1ccc(-c2ocnc2C(=O)NCCc2ccccc2F)cc1OC	none
NC(=O)c1c(SCc2ccccc2)sc(C(=O)c2ccccc2)c1N	none

Compound activity from PubChem.
